In PubChem BioAssay (NCATS):
Values joined by “and” are separate entries in the source; they are usually repeats but may differ in a detail not shown here. Equal entries are not always repeated. Inconclusive results are not listed. Where a call stands in place of a potency, no number is given. A number with no mark means an inactive call. Active and inactive are the calls of the source. Unless noted, calls come from the whole dose curve; as a rule, active = well fitted curve in the direction sought with a large enough effect; inconclusive = small, poorly fitted or top-dose-only effect, or another doubt; inactive = no such curve, though single readings can be large; an effect the other way counts as inactive or inconclusive.

Assays:
[1] = target: Voltage-gated inwardly rectifying potassium channel KCNH2 (Homo sapiens) (UniProt Q12809); assay: qHTS Assay for Small Molecule Inhibitors of the Human hERG Channel Activity (AID 588834); conditions: U2OS BacMam hERG, FluxOR thallium flux fluorescence; series mostly up to 46.1 µM;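 note: lower thallium flux fluorescence means stronger hERG block; nearly all actives have a fitted effect of over 50% in size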; note: potency is the fitted concentration of half-maximal effect
In short: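 hERG-BacMam U2OS, 2000 cells/well; 0.7X FluxOR loading 1 hr RT dark; cpd ~10 min 37 °C; stim buffer; FDSS fluorescence 2 min @ 1 s; AC50 Hill fit.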

[2] = target: Luciferin 4-monooxygenase (Photinus pyralis) (UniProt P08659); assay: Biochemical firefly luciferase enzyme assay for NPC (AID 624030); note: nearly all actives have a fitted effect of over 70% in size; note: potency is the fitted concentration of half-maximal effect; conditions: purified P. pyralis luciferase, luminescence, 5 min; series mostly up to 58.6 µM
In short: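 Purified P. pyralis luciferase at 10 nM in 50 mM Tris Acetate (final), luminescence read within 5 minutes of enzyme addition to compounds. Activity normalised to PTC124 versus DMSO; concentration-response curves classed by r2, magnitude and activity.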

[3] = S16 Schwann cell viability assay (CellTiter-Glo assay) (AID 624031); conditions: S16 rat Schwann cells viability, 24 h; series mostly up to 57.5 µM; note: nearly all actives have a fitted effect of over 70% in size; note: potency is the fitted concentration of half-maximal effect
In short: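 Luminescent ATP read-out (CellTiter-Glo) after 24 h compound exposure of native S16 rat Schwann cells at 37 °C. Signals were normalized between cell-free wells and DMSO-treated cells, set as 0% activity.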

[4] = S16 Schwann cell PMP22 intronic element beta-lactamase assay (AID 624044; calls by dose curve; note: nearly all actives have a fitted effect of over 15% in size); conditions: S16 rat Schwann cells, PMP22 element beta-lactamase FRET, 24 h; ratio activity, negative = inhibition: at 38.3 µM (top of the series) unless noted
In short: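 Rat S16 Schwann cells with beta-Lac driven by a PMP22 intronic element, compound-treated 24 h at 37 °C. LiveBLAzer FRET B/G read: 460 nm normalized to potassium clavulanate vs DMSO; 535 nm FRET as viability; concentration-effect curves classified.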

[5] = S16 Schwann cell PMP22 intronic element firefly luciferase assay (AID 624032); conditions: S16 rat Schwann cells, PMP22 element FLuc, 24 h; series mostly up to 57.5 µM; note: nearly all actives have a fitted effect of over 30% in size; note: potency is the fitted concentration of half-maximal effect
In short: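 Rat S16 Schwann cells stably carrying firefly luciferase driven by a PMP22 intronic element, in 10% FBS, treated 24 h at 37 C. ONE-Glo luminescence normalized to PTC124 control and DMSO (0%); curves classed by r2, magnitude and activity.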

Chain of Luciferin 4-monooxygenase (Photinus pyralis) (P08659 whole entry, looked up): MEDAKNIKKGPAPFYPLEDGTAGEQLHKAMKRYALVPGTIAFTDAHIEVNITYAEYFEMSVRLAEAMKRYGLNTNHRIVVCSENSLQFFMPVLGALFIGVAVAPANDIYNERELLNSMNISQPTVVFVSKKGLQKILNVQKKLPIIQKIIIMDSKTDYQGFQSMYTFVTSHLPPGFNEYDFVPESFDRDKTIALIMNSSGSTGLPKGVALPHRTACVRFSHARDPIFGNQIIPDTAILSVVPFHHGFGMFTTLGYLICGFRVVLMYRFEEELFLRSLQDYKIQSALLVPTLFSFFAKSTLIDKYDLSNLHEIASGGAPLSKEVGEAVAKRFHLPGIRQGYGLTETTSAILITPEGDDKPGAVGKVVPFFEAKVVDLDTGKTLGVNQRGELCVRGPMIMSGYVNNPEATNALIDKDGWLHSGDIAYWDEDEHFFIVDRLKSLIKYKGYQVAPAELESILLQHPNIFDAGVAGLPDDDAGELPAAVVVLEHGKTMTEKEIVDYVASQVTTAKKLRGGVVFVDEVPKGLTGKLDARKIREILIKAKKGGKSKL
Chain of Voltage-gated inwardly rectifying potassium channel KCNH2 (Homo sapiens) (Q12809 whole entry, looked up): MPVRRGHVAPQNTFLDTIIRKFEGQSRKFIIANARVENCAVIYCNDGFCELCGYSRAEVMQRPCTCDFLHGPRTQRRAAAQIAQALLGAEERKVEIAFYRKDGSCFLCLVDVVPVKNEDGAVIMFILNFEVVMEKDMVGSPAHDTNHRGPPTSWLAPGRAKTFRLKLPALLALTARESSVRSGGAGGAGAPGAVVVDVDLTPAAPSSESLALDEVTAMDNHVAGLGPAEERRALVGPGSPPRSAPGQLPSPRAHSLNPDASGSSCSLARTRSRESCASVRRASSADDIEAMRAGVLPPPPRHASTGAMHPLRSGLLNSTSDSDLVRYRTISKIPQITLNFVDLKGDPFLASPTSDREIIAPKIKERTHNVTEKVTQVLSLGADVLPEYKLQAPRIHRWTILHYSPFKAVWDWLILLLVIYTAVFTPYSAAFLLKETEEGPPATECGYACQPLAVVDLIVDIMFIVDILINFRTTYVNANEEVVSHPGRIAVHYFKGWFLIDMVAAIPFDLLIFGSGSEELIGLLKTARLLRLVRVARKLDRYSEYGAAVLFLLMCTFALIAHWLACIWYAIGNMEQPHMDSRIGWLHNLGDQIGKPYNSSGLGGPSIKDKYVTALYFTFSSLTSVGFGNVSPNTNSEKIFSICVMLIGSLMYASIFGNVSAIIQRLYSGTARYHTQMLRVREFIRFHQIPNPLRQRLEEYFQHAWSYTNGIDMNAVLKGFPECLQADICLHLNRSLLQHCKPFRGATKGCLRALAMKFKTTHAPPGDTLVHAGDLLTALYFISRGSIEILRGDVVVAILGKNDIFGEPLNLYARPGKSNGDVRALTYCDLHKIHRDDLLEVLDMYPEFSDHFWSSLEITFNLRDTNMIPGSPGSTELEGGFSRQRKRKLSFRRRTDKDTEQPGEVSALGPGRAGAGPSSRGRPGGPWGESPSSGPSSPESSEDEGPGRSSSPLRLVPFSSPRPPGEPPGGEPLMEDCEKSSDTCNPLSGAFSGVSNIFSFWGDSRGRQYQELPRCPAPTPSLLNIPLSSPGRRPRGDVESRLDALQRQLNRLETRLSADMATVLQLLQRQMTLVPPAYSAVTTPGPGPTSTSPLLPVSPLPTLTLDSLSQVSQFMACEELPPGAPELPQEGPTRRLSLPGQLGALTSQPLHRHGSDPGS

Row | SMILES | Potency [1] | Potency [2] | Potency [3] | ratio activity, negative = inhibition [4] | Potency [5]
1 | C=CC[N+]1([C@H]2C[C@H]3[C@@H]4CC[C@H]5C[C@H](O)[C@@H](N6CCOCC6)C[C@]5(C)[C@H]4CC[C@]3(C)[C@H]2OC(C)=O)CCCC1 | inactive | inactive | inactive | -0.444% | 
2 | CO[C@H]1C[C@@H]2CC[C@@H](C)[C@@](O)(O2)C(=O)C(=O)N2CCCC[C@H]2C(=O)O[C@H]([C@H](C)C[C@@H]2CC[C@@H](OC(=O)C(C)(CO)CO)[C@H](OC)C2)CC(=O)[C@H](C)/C=C(\C)[C@@H](O)[C@@H](OC)C(=O)[C@H](C)C[C@H](C)/C=C/C=C/C=C/1C | inactive | inactive | inactive | -3.79% | inactive
3 | C#C[C@]1(O)CC[C@@H]2[C@H]3CCC4=CC(=O)CC[C@H]4[C@H]3C(=C)C[C@@]21CC | inactive | inactive | inactive | -9.17% (active) | 
4 | CCCC(CCC)C(=O)OC1C[C@H]2CC[C@@H](C1)[N+]2(C)C (some centres not stated) | inactive | inactive | inactive | 6.3% | inactive
5 | COc1cc(NCCCC(C)N)c2ncccc2c1 (configuration not stated) | inactive | inactive |  |  | 6.42 µM (active)
6 | COC(=O)C(CN)c1c[nH]c2ccc(OC)cc12 (configuration not stated) | inactive | inactive | inactive | 0.76% | 
7 | C[C@H](CCCC(C)(C)O)[C@H]1CC[C@H]2[C@@H]3CC=C4C[C@@H](O)CC[C@]4(C)[C@H]3CC[C@]12C | inactive | inactive |  |  | inactive
8 | NC(=O)C1c2ccccc2CCc2ccccc21 | inactive | inactive |  |  | inactive
9 | COc1ccc(-c2noc(CC(=O)O)c2-c2ccc(OC)cc2)cc1 | inactive | inactive | inactive | -1.01% | 
10 | CC1C(=O)CC2C3(C)CCC2(C(C)C(=O)O)C(=O)C13 (configuration not stated) | inactive | inactive |  |  | inactive
11 | O=P(O)(O)OP(=O)(O)OP(=O)(O)O | inactive | inactive | inactive | -5.37% | 
12 | COc1ccc2c(c1)OC(C)(C)C(c1ccccc1)C2c1ccc(OCCN2CCCC2)cc1 (configuration not stated) | 10 µM (active) | inactive | 32.2 µM (active) | -10.8% | 
13 | F[Si-2](F)(F)(F)(F)F | inactive | inactive | inactive | 7.11% | 
14 | O=C(O)COc1ccccc1/C=N/NC(=O)c1ccncc1 | inactive | inactive |  |  | inactive
15 | CCCCCCCCCC(=O)NO | inactive | inactive | inactive | 5.56% | 
16 | CCN(CC)CCOC(=O)c1cccnc1 | inactive | inactive | inactive | 2.66% | 
17 | CCOC(=S)SSC(=S)OCC | inactive | inactive |  |  | inactive
18 | CC1CC(O)CC(C)(C)C1 (configuration not stated) | inactive | inactive |  |  | inactive
19 | O=C(O)CCC(=O)c1ccc(-c2ccccc2)cc1 | inactive | 4.36 µM (active) | inactive | 0.885% [at 17.1 µM] | 
20 | Cc1cccc(C)c1NC(=O)C1CCCCN1C (configuration not stated) | inactive | inactive |  |  | inactive
21 | O=C(O)CC/C=C\CC[C@@H]1[C@@H](N2CCCCC2)[C@@H](O)C[C@@H]1OCc1ccc(-c2ccccc2)cc1 | 0.501 µM (active) | inactive | inactive | -1.41% | 
22 | CCN(CC)CCOc1ccccc1OC | inactive | inactive | inactive | -7.82% | 
23 | C=C1C(CCl)(CCl)C2(Cl)C(Cl)C(Cl)C1(Cl)C2(Cl)Cl (configuration not stated) | 28.2 µM (active) and 15.8 µM (active) | inactive |  |  | 36.1 µM (active)
24 | CN1C(=O)OC(C)(C)C1=O | inactive | inactive |  |  | inactive
25 | N[C@@H](Cc1cc(I)c(Oc2ccc(O)c(I)c2)c(I)c1)C(=O)O | inactive | inactive | inactive | -3.84% | 
26 | COc1ccccc1N1CCN(CCCC(=O)c2ccc(F)cc2)CC1 | 1.41 µM (active) | inactive | inactive | -14.3% | 
27 | Cn1c(O)c(N=NC(N)=S)c2ccccc21 | inactive | inactive |  |  | inactive
28 | NC(=O)CC[C@@H]1NC(=O)[C@H](Cc2ccccc2)NC(=O)[C@H](Cc2ccc(O)cc2)NC(=O)[C@@H](N)CSSC[C@@H](C(=O)N2CCC[C@H]2C(=O)N[C@@H](CCCN=C(N)N)C(=O)NCC(N)=O)NC(=O)[C@H](CC(N)=O)NC1=O | inactive | inactive | inactive | -1.23% | 
29 | CC12CCC(C1)C(C)(C)C2=O (configuration not stated) | inactive | inactive | inactive | 1.35% | 
